Only some compounds are listed: those with a hit (about 10% of all), similar ones and a draw of the others.
LMNA splice mod – LMNA splicing modulation; HeLa LMNA splicing GFP/RFP minigene ratio, 48 h; AID 1487; Potency, µM (titrated, usually from 46.1 µM), inactives show top-dose ratio change, negative = inhibition, most hits filed as inhibitors; 200,000 tested, 0.01% active; active = well fitted inhibition curve with a large enough effect in the signal ratio, with a control signal flat, not every such curve was filed as active; inconclusive = small, poorly fitted or top-dose-only effect, or effect the other way, or a change in a side signal; the % refers to the signal ratio; note: potency is the fitted concentration of half-maximal effect
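S3 HeLa stable clones carrying a lamin A-EGFP splicing minigene plus DsRed2 were seeded at 600 cells/well in Opti-MEM with 2% FBS, pin-dosed and incubated 48 h at 37°C. Acumen cytometry (488 nm) gave the GFP/RFP total-intensity ratio.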
PNC assembly inh – inhibitors of perinucleolar compartment assembly | PC3M PTB-GFP, PNC prevalence imaging, 16 h; stronger effect = lower value | activity change (PNC), negative = inhibition, % at 10 µM | 140,000 tested, 3.1% active | AID 2417;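 active = readout at or below -70, meaning at least 70% loss of cells showing the perinucleolar compartment, a nuclear body marking cancer cells; inconclusive = readout between -30 and a set limit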;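 note: plate controls were DMSO wells for no effect and camptothecin positive control wells for full effect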
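PC3M cells stably expressing PTB-GFP, 750–1000 cells/well, treated 16 h at 37 °C with compound (23 nl of library stock), in duplicate. After paraformaldehyde fixation and Hoechst stain, imaged at 20x; PNC prevalence scored by image analysis.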
HPGD inh – inhibitors of human 15-hydroxyprostaglandin dehydrogenase (HPGD). P15428. purified HPGD, NADH fluorescence kinetic, PGE2 substrate. Potency, µM, without a hit: top-dose activity change, negative = inhibition, most hits filed as inhibitors. 150,000 tested, 4.3% active. AID 894; note: potency is the fitted concentration of half-maximal effect
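20 nM HPGD preincubated 15 min at room temperature with compound in 50 mM Tris-HCl pH 8, 0.01% Tween 20. Started with 1 mM NAD+ and 30 uM prostaglandin E2; NADH fluorescence (360/450 nm) read 5 times over 30-s intervals, last minus first.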
12-hLO inh – 12-hLO (ALOX12) enzyme inhibition. P18054. purified 12-hLO, xylenol orange hydroperoxide absorbance. Potency, µM (doses to about 57.1 µM), for the others: top-dose activity change, negative = inhibition, actives largely listed as inhibitors. 150,000 tested, 0.12% active; active = well fitted inhibition curve with a large enough effect; inconclusive = small, poorly fitted or top-dose-only effect; note: potency is the fitted concentration of half-maximal effect; nearly all actives have a fitted effect of over 55% in size
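Purified human 12hLO (150 nM), preincubated 15 min with compound, then 40 uM arachidonic acid for 30 min, room temperature, Hepes pH 7.0 with 0.01% Triton X-100. Hydroperoxide detected by ferrous iron/xylenol orange; 573/405 nm absorbance ratio gives reaction progress.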
ALDH1A1 inh – ALDH1A1 (human) enzyme inhibition; P00352; Purified ALDH1A1, NADH fluorescence, propionaldehyde substrate; Potency, µM (series often up to 75.3 µM), inactives show at the highest dose activity, negative = inhibition, usual class: inhibitors; 220,000 tested, 7.3% active;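 note: potency is the fitted concentration of half-maximal effect; plate controls were no enzyme wells and a reference inhibitor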
Target sequence (P00352 whole entry, looked up): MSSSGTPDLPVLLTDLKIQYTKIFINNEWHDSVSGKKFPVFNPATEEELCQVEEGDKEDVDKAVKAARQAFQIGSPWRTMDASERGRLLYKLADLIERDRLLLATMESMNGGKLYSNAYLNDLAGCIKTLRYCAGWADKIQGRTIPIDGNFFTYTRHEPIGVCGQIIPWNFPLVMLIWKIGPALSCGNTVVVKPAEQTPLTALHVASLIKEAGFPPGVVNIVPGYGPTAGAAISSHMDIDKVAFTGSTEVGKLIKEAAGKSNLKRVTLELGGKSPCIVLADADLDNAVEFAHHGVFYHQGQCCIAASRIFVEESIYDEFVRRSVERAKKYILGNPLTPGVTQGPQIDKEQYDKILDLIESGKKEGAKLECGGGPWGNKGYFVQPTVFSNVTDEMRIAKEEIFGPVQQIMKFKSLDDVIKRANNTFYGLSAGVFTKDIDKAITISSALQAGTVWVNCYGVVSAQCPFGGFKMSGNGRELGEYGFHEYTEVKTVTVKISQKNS
Active calls of the source: *; u = inconclusive; x = not tested or not shown; [ ] = another dose, or the depositor's remark. Unless noted, calls come from the whole dose curve; as a rule, active = well fitted inhibition curve with a large enough effect (not every such curve was filed as active); inconclusive = small, poorly fitted or top-dose-only effect, or another doubt; inactive = no such curve, though single readings can be large or run the other way. Unless noted, % is set by controls: 0 for no effect and ±100 for the full control effect.

SMILES	LMNA splice mod	PNC assembly inh	HPGD inh	12-hLO inh	ALDH1A1 inh
COc1ccc(S(=O)(=O)Nc2ccc3c(c2)CCCN3S(=O)(=O)c2ccc(C)cc2)cc1F	3.1%[46 µM]	x	x	x	x
Cc1cccc(-n2cc(CN3CCCN(C=O)CC3)c(-c3cccc(F)c3)n2)c1	9.1%[46 µM]	x	x	x	10µM*
O=[N+]([O-])c1c(NCCCO)cc(SCc2ccco2)c2nonc12	-6.7%	16.8	-12.2%	-5.0%	u
COc1ccc(CNC(=O)C2CCN(S(=O)(=O)c3cccc(-c4noc(C)n4)c3)CC2)cc1	-1.4%[46 µM]	x	x	x	x
Cc1ccc(/C=C/C(=O)Nc2cc(=O)n(C)c(=O)n2C)o1	2.2%	-12.1	-10.9%	-1.4%	22.4µM*
COc1ccc(-n2c(SCC(=O)C(C)(C)C)nc3ccsc3c2=O)cc1	x	x	x	x	-11.7%
COC(=O)N1CCC2(CCCN(C(=O)Nc3cccc(F)c3)C2)CC1	x	x	-4.1%	-0.9%	1.1%
CCn1c(CNC(=O)Cc2ccc(OC)cc2)nnc1SCC(=O)c1ccccc1	62.1%[46 µM]	x	x	x	2.82µM*
Cc1cccc(Nc2ncnc3c2cnn3Cc2ccccc2)c1	x	x	x	x	22.4µM*
O=C(Nc1ccccc1N1CCCC1)c1cccc(-c2cc3ccccc3oc2=O)c1	u	-17.5	-8.5%	1.9%	-1.4%
Cc1cc(NC(=S)Nc2ccccc2)ccc1Br	3.6%	31.4	-4.4%	-8.3%	-1.4%
CCN(CC)c1ccc(C=N/C(C#N)=C(\N)C#N)cc1	-1.4%	-3.6	-1.1%	-20.8%	11.2µM*
COc1ccc(C(=O)Nc2ccc(-c3nnc4n3CCCCC4)cc2)cc1	4.4%[46 µM]	x	x	x	x
Cc1cccc(C(=O)N2CCN(c3ccc([N+](=O)[O-])c(N4CCOCC4)c3)CC2)c1	11.7%	31.9	-16.1%	-10.3%	5.01µM*
CCCN(C#N)c1nc(NCC)nc(NC(C)C)n1	13.3%	-2.7	-4.7%	-9.1%	10µM*
CCOc1ccc(NC(=O)C(CC)n2nc(-c3ccc(C)c(C)c3)ccc2=O)cc1 (stereo unspecified)	5.7%[46 µM]	x	x	x	x
CCN=C1S/C(=C\c2ccc(OC)c(OCC)c2)C(=O)N1CC	-6.0%	34.0	-5.8%	-2.5%	-13.1%
CCN(CC)S(=O)(=O)c1ccc(C)c(NC(=O)CN(C)C)c1	-9.2%	-83.9*	x	1.5%	7.9%
Cc1cccc(C(=O)Nc2ccc(O)c3c(=O)cc(-c4ccccc4Cl)oc23)c1	13.2%	60.3	-10.4%	3.4%	1.0%
Cc1ccc(OCC(=O)Nc2ccc3nc(SCC(=O)N4CCOCC4)sc3c2)cc1C	21.4%[46 µM]	x	x	x	x
COc1ccc(CNC(=S)Nc2ccccc2-c2ccccc2)cc1	u	x	x	x	22.4µM*
CCc1c(C)sc(NC(=O)c2ccco2)c1C(=O)N1CCOCC1	10.5%	9.5	u	1.6%	22.4µM*
CC(=O)Nc1ccc(NC(=O)CCNS(=O)(=O)c2cccc3nsnc23)cc1	u	x	x	x	12.6µM*
CCOC(=O)c1cc(-c2ccccc2)n(CC(=O)NCc2ccccc2OC)c1C	12.9%[46 µM]	x	x	x	x
CC(CCC(=O)O)C1CCC2C3CC[C@H]4CC(O)CC[C@@]4(C)C3CC(O)[C@]12C (stereo partly specified)	x	x	0.3%	-0.9%	-2.8%
SMILES	LMNA splice mod	PNC assembly inh	HPGD inh	12-hLO inh	ALDH1A1 inh
O=C(O)Cn1cc(/C=C/[N+](=O)[O-])c2ccccc21	x	x	x	x	-10.8%
Fc1ccc(-c2csc(=S)[nH]2)cc1	x	x	x	x	3.55µM*
Cc1ccc(CNC(=O)C2CCCN(c3ncnc4onc(-c5ccc(F)cc5)c34)C2)cc1 (stereo unspecified)	2.3%[46 µM]	x	x	x	x
CC1Cc2ccccc2N1C(=O)CSc1nc2ccccc2s1 (stereo unspecified)	u	u	-16.5%	-4.4%	-5.4%
CCC(C)c1ccc(NC(=S)NCc2cccnc2)cc1 (stereo unspecified)	u	-13.0	u	-9.7%	15.8µM*
CCOC(=O)C1=C(c2cccc(Oc3ccccc3)c2)NC(=S)NC1C (stereo unspecified)	u	3.3	-25.6%	u	0.316µM*
